# Compound activity deposited in PubChem BioAssay by National Center for Advancing Translational Sciences (NCATS).
# Marburg entry inh: Marburg virus entry inhibition | Marburg virus pseudotyped entry inhibition, cell reporter | actives 1.8% (n = 300,000) | Potency, µM (titrated, usually from 37.8 µM), actives largely listed as inhibitors | AID 540276; calls by dose curve; tested in HEK293 cells
# Lassa entry inh: inhibitors of Lassa virus binding or cell entry. Potency, µM (series often up to 37.9 µM), actives largely listed as inhibitors. Lassa virus pseudotype entry inhibition, cell reporter. actives 1.2% (n = 300,000); calls by dose curve; tested in HEK293 cells; also: nearly all actives have a fitted effect of over 50% in size
# HCMV antiviral: inhibitors of human cytomegalovirus. HFF cells, HCMV-luciferase reporter, 72 h; hits give low values. actives 4.5% (n = 410,000). activity change, negative = inhibition, % at 57.5 µM; in the data active = activity change below about -60%; inconclusive = no clear call, values can overlap the other calls; inactive = above about -39%
#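 Steps: HFFs plated, 16 h 37C; compounds added; HCMV-luciferase added to MOI 1 PFU/cell; 72 h 37C; OneGlo reagent, 5 min room temperature; luminescence read, normalized to controls.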
# FMDV antiviral: blocks foot and mouth disease virus; Potency, µM (top dose mostly 57.9 µM), usual class: inhibitors; actives 1.2% (n = 410,000); FMDV antiviral cell-based qHTS; calls by dose curve; tested in HEK293T cells; also: read-out not given here; nearly all actives have a fitted effect of over 45% in size
# Hits are given with their value; . = inactive; ? = inconclusive; / = no result shown. Shown are actives, neighbours in structure and some others; about 6.2% of the full set was active somewhere.
SMILES,Marburg entry inh,Lassa entry inh,HCMV antiviral,FMDV antiviral
NC(=O)c1ccc(N2CCN(S(=O)(=O)c3ccccc3)CC2)c([N+](=O)[O-])c1,.,2µM,-90,16µM
O=C(O)c1ccc(Cl)c(N2C(=O)Nc3ccccc3N2O)c1,/,/,-61,.
Cc1ccc(NC(=O)c2ccc(Cl)c(S(=O)(=O)N3CCCCCC3)c2)nc1,.,.,-68,?
C=COCCn1c(-c2nonc2N)nc2ccccc21,.,.,.,?
CN(C)S(=O)(=O)c1ccc(C(=O)/C=C/c2cccnc2)cc1,.,.,.,?
N#C/C(=C/c1ccc(Sc2nc3ccccc3[nH]2)o1)c1ccccc1F,.,.,-102.3,?
O=C(C(=O)c1cc(Br)ccc1O)c1cc(Br)ccc1O,?,?,-97.3,.
Cc1cccc(-n2nnc(-c3nc(-c4cccs4)no3)c2N)c1C,/,.,.,.
CCc1cccc(CC)c1N(COC)C(=O)Cn1cnc2ccccc21,?,.,?,.
COc1ccc(N2CCN(C(CNS(=O)(=O)c3ccc(OC)c(C)c3)c3ccco3)CC2)cc1 (configuration not stated),/,5.62µM,.,.
O=C(CNC(=O)c1cccs1)OCC(=O)c1ccc([N+](=O)[O-])cc1,.,.,-65,.
CCC(C)CCN1C(Nc2ccccc2)=NC[C@@H]1Cc1ccccc1 (some centres not stated),/,/,-100,?
O=C(CCc1ccccc1)NC(c1cccs1)c1cc(Cl)c2cccnc2c1O (configuration not stated),?,2.8µM,-102,.
CC(C)CNC(=O)NC1C(NC(=O)NCC(C)C)N(C)C(=O)N1C (configuration not stated),?,.,.,.
COc1cc(/C=C(/C#N)C(=O)Nc2ccccc2)c(Br)cc1OCc1ccc(C(=O)O)cc1,.,.,.,.
COc1ccccc1CC(=O)N1CCN(c2cccc(C(F)(F)F)c2)CC1,?,?,-70,/
O=C(CNC(=O)c1ccco1)OCC(=O)c1ccc([N+](=O)[O-])cc1,.,.,-64,.
O=[N+]([O-])c1cccc(C=NNc2ccc3ccccc3n2)c1O,2.2µM,2.5µM,-97,10µM
COC(=O)c1ccccc1NN=Nc1ccccc1[N+](=O)[O-],/,/,-101.0,.
Cn1cc(C(=O)N/N=C/c2ccc3c(c2)OCO3)c2ccccc21,13µM,.,.,.
Cc1c(NC(=O)CSc2nnnn2Cc2ccccc2)c(=O)n(-c2ccccc2)n1C,.,.,.,.
CNC(=S)N/N=C(\C)c1ccccc1,.,?,-97,.
O=c1[nH]c(O)c(C=Nc2ccc(F)c(Cl)c2)c(=O)[nH]1,/,/,?,.
Cc1ccc2oc(-c3ccc(Cl)cc3)c(O)c(=O)c2c1,?,.,-77.4,.
O=C(CCN1CCCCC1)Nc1ccc(Br)cc1C(=O)c1ccccc1,12.6µM,.,?,.
SMILES,Marburg entry inh,Lassa entry inh,HCMV antiviral,FMDV antiviral
CCSc1nnc(NC(=O)CSc2nnc(CNC(=O)c3cc(OC)c(OC)c(OC)c3)o2)s1,?,.,.,.
Cc1[nH]n(-c2ccccc2)c(=O)c1N=Nc1c(O)cc(S(=O)(=O)N(C)C)c2ccccc12,/,/,-99.5,12.6µM
CCCCC(CC)CNC(=O)c1[nH]c(C)c(C(C)=O)c1C (configuration not stated),.,/,-65,.
CCOc1ccc(CCNC(=O)c2cc3cc4ccc(OC)cc4nc3s2)cc1OCC,?,.,.,.
Cc1ccc(C)c(NC(=O)CSc2n[nH]c(-c3ccccn3)n2)c1,?,?,?,.
O=C(CC1N=C2c3ccccc3N=C(SCc3ccc(F)cc3)N2C1=O)NCCc1ccccc1 (configuration not stated),/,?,.,.
O=C(Cc1c[nH]c2ccccc12)NCc1ccc(Cl)cc1,.,.,.,.
CNC(=S)N/N=C(\C)c1ccc2c(c1)OCCO2,?,.,.,.
Cc1cc(C)cc(OCCOCCn2c(-c3ccc(Cl)cc3)nc3ccccc3c2=O)c1,7.1µM,.,.,.
COc1ccc(S(=O)(=O)N(C)C[C@H]2Oc3ccc(NC(=O)Nc4ccc5c(c4)OCO5)cc3CC(=O)N([C@@H](C)CO)C[C@@H]2C)cc1,/,/,.,.
CC(C)(C)c1cc(CSC(=S)NC2CCS(=O)(=O)C2)c(Br)c(C(C)(C)C)c1 (configuration not stated),?,?,.,15.8µM
CCOC(=O)CCN1C(=O)[C@@H]2[C@H]3[C@H](O)[C@H](O)CC(=NNC(=O)OCc4ccc(OC)cc4)[C@H]3CC[C@H]2C1=O,.,0.17µM,/,/
COc1ccc2cc3cc(C(=O)NC4CC4)sc3nc2c1,/,/,.,16µM
C[C@H](NC(=O)c1ccco1)C(=O)Nc1nc(-c2ccccn2)cs1,.,.,.,.
CCCc1nc2ccccc2n1CC(O)COc1ccc(C(=O)OC)cc1 (configuration not stated),?,.,.,28.2µM
CCC(C)n1c(SCc2ccc([N+](=O)[O-])cc2)nc2ccsc2c1=O (configuration not stated),13µM,?,.,?
CCC(=O)c1ccc(OCC(O)Cn2c(C)nc3ccccc32)cc1 (configuration not stated),6.31µM,?,-61.7,?
CCOC(=O)c1c(C)n(C)c2ccc(OCC(O)CN3CCN(C)CC3)cc12 (configuration not stated),.,/,.,.
CC(=O)c1ccc(OCC(=O)N2CCCC(Nc3ccc(C)c(C)c3)C2)cc1 (configuration not stated),?,.,.,.
O=C(OCC(=O)c1ccc([N+](=O)[O-])cc1)/C(=C/c1ccc(Cl)cc1)NC(=O)c1ccccc1,.,.,-64.8,.
O=C1c2ccccc2-c2nnc(-c3ccccc3)cc21,?,?,.,.
COc1ccccc1/C=C/C=N/N1CCN(c2ccccn2)CC1,.,.,-64,?
Cc1nn(CC(=O)N2CCCCCC2)c(=O)c2cc3occc3n12,.,.,-61.9,.
CNC(=S)N/N=C(\C)c1ccc(C(C)(C)C)cc1,?,.,.,.
O=c1[nH]c2ccccc2n1C1CCN(C(CCc2ccccc2)c2nnnn2C2CCCC2)CC1 (configuration not stated),/,/,-102,35µM
SMILES,Marburg entry inh,Lassa entry inh,HCMV antiviral,FMDV antiviral
O=C1OC(Nc2ccc3c(c2)OCO3)c2ccccc21 (configuration not stated),.,.,-97,?
CN(C)/C=N/c1c(C#N)cnn1-c1ccccc1,.,.,.,/
CCc1cccc(NC(=O)Cc2ccc([N+](=O)[O-])cc2)c1,.,.,.,.
Cc1ccccc1Cn1nnc(-c2ccc(F)cc2)n1,.,?,-75,.
Cc1ccc(NC(=O)c2ccc(C)c(S(=O)(=O)N3CCCCC3)c2)nc1,?,.,.,.
C#CCOCCOCCOCCNc1nc(N2CCN(C(=O)[C@H](CCCCN)n3cc([C@@H](N)[C@H](C)CC)nn3)CC2)nc(N2CCN(C(=O)[C@H](CCC(=O)O)n3cc([C@@H](N)CCCCN)nn3)CC2)n1,/,/,.,.
CC1(C)c2ssc(=S)c2-c2ccccc2N1C(=O)CSC1=NCCS1,?,.,.,?
CC(C(=O)Nc1ccccc1)N1CCN(c2ccccn2)CC1 (configuration not stated),/,/,.,.
CCOC(=O)c1cc(C)sc1/N=C/C1=C(O)CCCC1=O,.,.,.,.
